The record followed here is PubChem BioAssay AID1220 (Sanford-Burnham Center for Chemical Genomics, 2008).

Screen size: about 190,000 compounds; about 1,300 (0.68%) were called active. Shown is part of a subset that was picked to be rich in actives. Unmarked numbers belong to inactive results. Cut-off read from the data, not from the text of the source: active = inhibition above about 50%; inactive = the rest.

Sequence of Mannose-6-phosphate isomerase (Homo sapiens) (P34949 whole entry, looked up): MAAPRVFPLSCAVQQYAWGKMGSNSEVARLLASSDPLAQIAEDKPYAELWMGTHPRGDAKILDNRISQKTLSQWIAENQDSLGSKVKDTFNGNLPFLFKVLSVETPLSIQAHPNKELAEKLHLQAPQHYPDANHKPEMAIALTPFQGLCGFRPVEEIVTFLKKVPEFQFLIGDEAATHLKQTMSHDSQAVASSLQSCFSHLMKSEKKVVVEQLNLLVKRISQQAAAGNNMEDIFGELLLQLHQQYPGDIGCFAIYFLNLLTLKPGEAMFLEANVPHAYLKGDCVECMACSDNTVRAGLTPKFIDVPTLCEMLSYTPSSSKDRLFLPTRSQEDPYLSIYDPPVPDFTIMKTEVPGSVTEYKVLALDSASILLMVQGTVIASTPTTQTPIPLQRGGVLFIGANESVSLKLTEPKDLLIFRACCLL

The assay concerns the target Mannose-6-phosphate isomerase (Homo sapiens) (UniProt P34949). Kind of assay: MPI inhibition at elevated mannose 6-phosphate – biochemical, fluorescence intensity, high mannose 6-phosphate, primary screen (AID 1220). The conditions noted are these: recombinant PMI enzyme, coupled fluorescence intensity; at 20 µM; active compounds read high.
A word on the inhibition: it is the drop in the measured response relative to a control, in per cent. For the compound `CCCCN1C(=O)/C(=C(/C#N)C(N)=O)c2ccccc21`, the inhibition is 36.9%.

In the case of `CCCCN(CCCC)C(=S)NC(=O)c1ccccc1Cl`, the inhibition was 7.7%.

Consider `C=CCOc1c(Cl)cc(CNc2ccc(C)c(Cl)c2)cc1OC`, for which the inhibition is 12.6%.

In the case of `Cc1ccccc1CSCCC(=O)NCCc1ccccc1`, the inhibition is -6.4%.

As to `CCc1ccc2c(c1)c1nc(C)sc1n2CC`, the inhibition is 55.2% (active).

As to `CC(=O)Oc1c(C)cc(O)c2ccccc12`, the inhibition is 19.2%.

Turning to `C=CCn1c(SCC)nc2sc3c(c2c1=O)CCc1ccccc1-3`, the inhibition is 5.8%.

In the case of `Nc1nc(-c2ccc(-c3ccccc3)cc2)cs1`, the inhibition is -2.8%.

Regarding `Nc1nc(SCC(=O)NCC2CCCO2)n[nH]1` (stereo not drawn), the inhibition is 5.9%.

On to `CC(=O)c1ccc(-c2cccs2)s1`, for which the inhibition is 0.2%.

`COC1(NC(=O)c2ccccc2)C(C)=CC(=O)C=C1C`: the inhibition is 6.7%.

For the compound `CCCN1C(=O)/C(=C\C=C2\N(CC)c3ccccc3C2(C)C)SC1=S`, the inhibition is 18.5%.

For the compound `Cc1cc2cc(C=C(C#N)C#N)c(Cl)nc2cc1C`, the inhibition was 54.1% (active).

For the compound `O=C(NNc1nc(-c2ccccc2)c2cc(Br)ccc2n1)c1ccc(S(=O)(=O)N2CCCCC2)cc1`, the inhibition was -0.2%.

As for `COc1ccc2nc3ccccc3nc2c1NC(=O)c1ccc(Cl)cc1`, the inhibition was 23%.

With `CCN(CC)Cc1cc(C(C)=O)ccc1O`, the inhibition is -8.6%.

With `CCOC(=O)CNC(=O)CSc1nnc(SCC(=O)NCC(=O)OCC)s1`, the inhibition is -6.4%.

For `NC(=O)C1=C[C@H](c2ccc3c(c2)OCO3)C[C@H](OCc2ccc(CO)cc2)O1`, the inhibition is 59.9% (active).

Regarding `Oc1ccc2ccccc2c1/C=N/n1cnnc1`, the inhibition is 40.6%.

For `OCc1ccnc2c(O)cccc12`, the inhibition is 59.6% (active).

For the compound `COc1cccc(CNCc2cccnc2)c1OCc1ccccc1`, the inhibition is -2%.

Take `OCc1nc2ccccc2n1CCCOc1ccccc1`: the inhibition is -6.4%.

Take `CCOc1ccc(CNC(=O)CCc2cn(Cc3ccccc3)c3ccccc23)cc1`: the inhibition is 0.6%.

As for `Cc1ccc(NC(=O)c2cc(S(=O)(=O)N3CCCCC3)ccc2N2CCOCC2)cc1F`, the inhibition was 9.5%.

Consider `Cc1ccc(NC(=O)c2ccco2)c(NC(=O)C2CCCO2)c1` (stereo not drawn), for which the inhibition was 11.8%.

For the compound `COC(=O)c1ccc(CC(=O)c2ccc(O)cc2O)o1`, the inhibition is -59.1%.

Take `Cc1ccc2c(c1)C(O)(CC(=O)c1ccc(C)s1)C(=O)N2` (stereo not drawn): the inhibition is 4.5%.

In the case of `Cc1ccccc1-n1c(-c2ccncc2)n[nH]c1=S`, the inhibition is -11.7%.

With `N#CC1=C(N)Oc2cc(O)c(C=Nc3ccccc3)cc2C1c1ccccc1` (stereo not drawn), the inhibition was -4%.

Consider `c1ccc(N2CCN(c3nc4ccccc4n4cnnc34)CC2)cc1`, for which the inhibition was 10%.

Turning to `COc1cccc(CN(c2ccc3c(c2)CCC3)S(=O)(=O)c2ccc(-n3cnnn3)c(OC)c2)c1`, the inhibition is -3.4%.

Regarding `Cc1cc2c(C)cc(=O)oc2c2c1NCCC2`, the inhibition is 12.6%.

Regarding `CN(C)CCCN(C(=O)COc1ccccc1)c1nc2c(F)cccc2s1`, the inhibition was -2.9%.

In the case of `COc1ccccc1C(=O)NNC(=O)c1ccccc1F`, the inhibition is -3.9%.

`CSc1ccccc1NC(=O)CCn1c(=O)sc2ccccc21`: the inhibition was -0.9%.

Take `COC(=O)C1=C(C)N(c2ccc(OC)c(OC)c2)C(=O)C1`: the inhibition was -12.5%.

Turning to `CC(C)c1ccc(OCC(=O)NCCO)cc1`, the inhibition is 55.1% (active).

Take `CCN1CCc2c(OCC(=O)N3CCC(C)CC3)cccc2C1=O`: the inhibition was -8.8%.

Take `O=C(O)CCC(=O)Nc1ccc(C(=O)OCC(=O)c2ccc(Cl)cc2Cl)cc1`: the inhibition is 6.3%.

As to `CN(N)c1ccc2c(C(F)(F)F)cc(C(F)(F)F)nc2n1`, the inhibition was -11.3%.

For `CCc1ccccc1OCc1nc2ccc(S(=O)(=O)N3CCOCC3)cc2[nH]1`, the inhibition was 9.5%.

Turning to `O=c1[nH]c2cc3c(cc2cc1C(c1nnnn1C1CCCC1)N1CCCc2ccccc21)OCCO3` (stereo not drawn), the inhibition was 27.2%.

As for `Nc1cc2c(cc1[N+](=O)[O-])OCCO2`, the inhibition is 7.1%.

For the compound `N/C(=N\OS(=O)(=O)c1ccccc1)c1ccccn1`, the inhibition is -4.5%.

Take `CCCCS(=O)(=O)Nc1ccc(C)cn1`: the inhibition was 57.3% (active).

As for `COc1cccc(C=Nc2cc(C)cc(C)c2)c1O`, the inhibition is 17.1%.

`Cc1ccc2n(n1)c(=O)c(Cc1ccccc1)c([O-])[n+]2-c1ccccc1`: the inhibition was 7.7%.

Turning to `O=C(Nc1ccc2nc(-c3ccccn3)c(-c3ccccn3)nc2c1)N1CCOCC1`, the inhibition was 62.6% (active).

With `Cc1cc(C)n2c(Nc3ccc4c(c3)OCCO4)c(-c3ccc(C)o3)nc2n1`, the inhibition is 0.2%.

On to `CC(=O)Nc1cc(Cl)c(N=Cc2ccc(O)cc2O)cc1Cl`, for which the inhibition was 63.3% (active).

For `Cc1ccc(/C=C/C(=O)c2ccccc2)cc1`, the inhibition is 11.2%.

Turning to `COc1ccc(C(=O)/C=C/c2ccccc2)c(O)c1`, the inhibition is 5.8%.

Consider `O=C(N/N=C\c1ccc(-c2ccccc2[N+](=O)[O-])o1)C1COc2cc3ccccc3cc2O1` (stereo not drawn), for which the inhibition is 65.2% (active).

Take `CN(C)c1ccc(C(=S)N2CCN(c3ccccc3)CC2)cc1`: the inhibition is 8.2%.

Regarding `Cc1cc(C)c(S(=O)(=O)n2cnc3ccccc32)c(C)c1`, the inhibition is -6%.

As to `Cc1cccc(N=Cc2cc3c(cc2[N+](=O)[O-])OCO3)c1`, the inhibition is 62.2% (active).

As to `COc1ccc2c(c1)C1=NN(/C(C)=C/C(C)=O)C(c3cccc(F)c3)C1CC2` (stereo not drawn), the inhibition was 44.9%.

On to `N#Cc1c(N2CCCCC2)nc(N)c2c(N)nc3c(c12)CC(c1ccccc1)O3` (stereo not drawn), for which the inhibition is 56.5% (active).

For `COC(=O)CN1C(=O)S/C(=C/c2ccc(N3CCCCC3)o2)C1=O`, the inhibition was 46%.

Turning to `COc1ccc(NC(=O)N2CCN(S(C)(=O)=O)CC2)cc1OC`, the inhibition is 14%.

Regarding `O=c1c2[nH]c3ccccc3c2ncn1Cc1ccccn1`, the inhibition is 1.8%.

In the case of `COc1ccc(NCc2ccc(OC)c(OC)c2)cc1`, the inhibition was 60.3% (active).

As to `O=C(Nc1ccc2c(c1)OCCO2)c1cccc(S(=O)(=O)N2CCCCC2)c1`, the inhibition is 18.2%.

Regarding `Cc1ccc(NC(=O)C2CCCN2C(=O)NC2CCCCC2)cc1` (stereo not drawn), the inhibition is 7.7%.

For `C/C(=N\Nc1ccccn1)c1ccc(C(C)C)cc1`, the inhibition was 11.6%.

As to `CCN(CC)S(=O)(=O)c1cccc(NC(=O)COC(=O)c2cc(=O)c3ccccc3o2)c1`, the inhibition was 9.7%.

For the compound `Cc1cc(NC(=O)C2CC2)ncc1NC(=O)C12CC3CC(CC(C3)C1)C2`, the inhibition is 5.3%.

Turning to `CC1=CC(C)(C)N(C(=O)CNC2CCCCC2)c2cc(C)ccc21`, the inhibition was 2.1%.

Take `CCOc1ccc(N(Cc2cc3cc(OC)ccc3[nH]c2=O)C(=O)C2CCCO2)cc1` (stereo not drawn): the inhibition was 13.8%.

Take `Cc1nccn1Cc1cccc2ccccc12`: the inhibition was -0.7%.

For the compound `CCCn1c(=O)c2c(nc(Br)n2CCC)n(C)c1=O`, the inhibition was -0.3%.

As for `O=C(/C=C/c1ccco1)Nc1nc(-c2ccccn2)cs1`, the inhibition was 25.9%.

Turning to `CCN=c1scc(C)n1/N=C/c1cc(Br)c(O)c(Br)c1`, the inhibition was -6.2%.

For the compound `S=C(NCc1ccc2c(c1)OCO2)Nc1ccc2nsnc2c1`, the inhibition was 53.7% (active).

Turning to `CC(C)OCc1c(C(=O)OC/C(O)=C(\C#N)c2nc3ccccc3[nH]2)oc2ccccc12`, the inhibition was 28.4%.

`CCOC(=O)c1c(-c2ccc(C)o2)csc1NC(=O)COC(=O)c1cccs1`: the inhibition was 16.6%.

Take `COc1cc(C2Nc3ccc4ncccc4c3C3=C2C(=O)CCC3)cc(OC)c1O` (stereo not drawn): the inhibition was 42.6%.

Regarding `Cc1[nH][nH]c(=O)c1C(c1c(C)[nH][nH]c1=O)c1cn(Cc2ccc(Cl)c(Cl)c2)c2ccccc12`, the inhibition was 58% (active).

Take `CC(=O)Nc1c(NC(=O)CC#N)[nH]c2c(c1=O)c(=O)n(C)c(=O)n2C`: the inhibition was 15.1%.

Turning to `O=C(CN1CCC(NC(=O)Cc2ccccc2)CC1)Nc1ccccc1Br`, the inhibition is -0.4%.

In the case of `O=C(C/C=N/OCc1ccc(F)cc1Cl)c1cnc(-c2ccccc2)s1`, the inhibition is -2.1%.

On to `CCOC(=O)N1CCN(c2cc(=O)n(-c3ccccc3C)c(=O)[nH]2)CC1`, for which the inhibition was -8%.

For `CCOc1ccc(-c2csc(NC(=O)CSC3=NC(=O)CN3C(C)=O)n2)c2ccccc12`, the inhibition was 14.8%.

On to `Cc1ccc(C2N(C)c3ccccc3-c3nc4ccccc4n32)o1` (stereo not drawn), for which the inhibition is 3.8%.

Consider `N#C/C(=C\c1ccc(O)c([N+](=O)[O-])c1)c1nc2ccccc2s1`, for which the inhibition was 0.6%.

For `CC1=CC(=O)C=C(C)C1=NOc1ccc([N+](=O)[O-])cc1`, the inhibition was 53.2% (active).

As to `COc1ccc(CC(=O)Nc2ccccc2N2CCOCC2)cc1OC`, the inhibition was -2.2%.

As for `O=C(Oc1ccc(/C=N/NC(=O)c2ccccc2O)cc1)c1ccccc1`, the inhibition was -12.7%.

As to `COc1cc(C(=O)O/N=C2\C=CC(=O)C=C2C)cc(OC)c1OC`, the inhibition is 64.7% (active).

With `Cc1cccc(N=Cc2[nH]c3ccc(Br)c(Cl)c3c2O)c1`, the inhibition was -1.9%.

In the case of `CC1CN(C)C(C)C/C1=N/Oc1ccccc1[N+](=O)[O-]` (stereo not drawn), the inhibition is 42.3%.

`CCOc1ccc(N=C(C)c2ccccc2O)cc1`: the inhibition was 55.9% (active).

`O=C(NCc1ccco1)c1cc2nc(C3CC3)cc(C(F)(F)F)n2n1`: the inhibition was 8.5%.

Take `O=C(NCc1ccc(Cl)cc1)c1ccc(-c2ccccc2C(F)(F)F)o1`: the inhibition is 2.3%.

Turning to `O=C(N/C(=C\c1ccco1)C(=O)N1CCCC1)c1cccs1`, the inhibition was 8.5%.

Turning to `O=C(Nc1ccccc1)C1=C[C@@H](c2coc3ccccc3c2=O)C[C@@H](OCCCCO)O1`, the inhibition is 10.1%.

Consider `COc1ccc(/C=C2\SC(=O)N(CCC(=O)Nc3ccc(S(=O)(=O)Nc4nccs4)cc3)C2=O)cc1`, for which the inhibition is 8.6%.

For `Cc1ccc(CSC2=NCCN2C(=O)C2CC2)cc1`, the inhibition was -1.1%.

As to `COc1cc(/C=C2\SC(c3ccc(C)cc3)=NC2=O)cc(OC)c1O`, the inhibition is 26.7%.

Consider `CCOc1ccccc1NC(=S)NCC1CCCO1` (stereo not drawn), for which the inhibition was -3.2%.

For the compound `CCSc1nnc(NC(=O)C2CC(=O)N(Cc3ccc(C)cc3)C2)s1` (stereo not drawn), the inhibition is -13.3%.

Turning to `CC(=O)NCCc1ccc(S(=O)(=O)N2CCOCC2)cc1`, the inhibition is -2.7%.

With `CCOc1cc(N2CCOCC2)c(OCC)cc1NC(=O)C1CCCC1`, the inhibition is -1%.
